Legend:
[1] = target: T1, ETS1 (UniProt P14921); assay: ETS1 binding intensity (PBM fluorescence), ETS1 alone (arbitrary fluorescence units); higher = stronger binding; settings: ETS1 concentration 1 nM; RUNX1 concentration 0 nM
T1 sequence: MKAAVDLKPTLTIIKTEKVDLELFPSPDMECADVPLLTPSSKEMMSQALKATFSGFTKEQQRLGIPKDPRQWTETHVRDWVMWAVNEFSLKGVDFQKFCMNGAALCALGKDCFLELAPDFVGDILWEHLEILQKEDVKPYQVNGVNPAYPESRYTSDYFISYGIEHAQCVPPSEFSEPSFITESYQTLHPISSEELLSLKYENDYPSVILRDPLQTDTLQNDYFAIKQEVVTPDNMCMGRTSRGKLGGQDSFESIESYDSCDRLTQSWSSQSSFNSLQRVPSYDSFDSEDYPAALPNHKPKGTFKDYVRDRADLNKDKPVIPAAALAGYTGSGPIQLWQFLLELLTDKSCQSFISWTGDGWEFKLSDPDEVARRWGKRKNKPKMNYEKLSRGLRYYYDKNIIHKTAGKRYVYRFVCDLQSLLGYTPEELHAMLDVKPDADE

[2] = target: RUNX1 (UniProt Q01196); assay: RUNX1 binding intensity (PBM fluorescence) in presence of ETS1, normalised to RUNX1-only experiment (arbitrary fluorescence units); higher = stronger binding; settings: RUNX1 concentration 2 nM; ETS1 concentration 25 nM
Chain of RUNX1 (Q01196 whole entry): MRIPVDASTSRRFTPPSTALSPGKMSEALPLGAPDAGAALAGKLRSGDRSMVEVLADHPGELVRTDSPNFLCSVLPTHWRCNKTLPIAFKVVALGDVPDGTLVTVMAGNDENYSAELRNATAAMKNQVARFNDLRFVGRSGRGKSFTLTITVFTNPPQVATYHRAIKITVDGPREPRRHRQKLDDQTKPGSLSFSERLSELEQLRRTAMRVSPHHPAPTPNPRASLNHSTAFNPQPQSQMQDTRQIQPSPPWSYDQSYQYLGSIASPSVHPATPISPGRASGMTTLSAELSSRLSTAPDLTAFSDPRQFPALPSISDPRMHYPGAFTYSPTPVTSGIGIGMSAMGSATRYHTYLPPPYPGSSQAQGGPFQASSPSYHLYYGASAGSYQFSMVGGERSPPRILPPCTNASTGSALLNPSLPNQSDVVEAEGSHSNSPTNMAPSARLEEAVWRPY
Description: (§1)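 Cooperative gcPBM on 36-bp genomic probes with neighbouring ETS1 and RUNX1 sites. Recombinant human RUNX1 (2 nM) was incubated alone or with ETS1 (25 nM) and detected with anti-RUNX1 antibody plus Alexa488 secondary. Values are medians over 4 replicate spots; the RUNX1+ETS1 data were normalised to the RUNX1-only data. The probes sit in constant array flanks that are not printed.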

[3] = target: RUNX1 (UniProt Q01196); assay: RUNX1 binding intensity (PBM fluorescence), RUNX1 alone (arbitrary fluorescence units); higher = stronger binding; settings: RUNX1 concentration 2 nM; ETS1 concentration 0 nM
Description: as §1
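For RUNX1 binding intensity (PBM fluorescence) in presence of ETS1, normalised to RUNX1-only experiment in this document: Full-length recombinant human ETS1 or RUNX1 bound to double-stranded 36-bp genomic probes on microarrays, detected by protein-specific primary antibody and Alexa488 secondary, spot fluorescence as median of four replicate spots.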
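For RUNX1 binding intensity (PBM fluorescence), RUNX1 alone in this document: Full-length recombinant human RUNX1 bound to double-stranded 36-bp genomic probes on a high-density microarray, scored as Alexa488 fluorescence per spot via anti-RUNX1 antibody, median of four replicate spots.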

Row | Sequence | ETS1 binding intensity [1] | RUNX1 binding intensity [2] | RUNX1 binding intensity [3]
1 | GCTCTTCACTTCCTGTGGCTCCCGCAGCGGCCGCCG | 1920 | 2460 | 
2 | CCTCGGTTCGGAAACGGCGAAAGCAAACCGCAAGGA | 478 | 3120 | 2260
3 | GCTGGTATGGCAGGAAGTTTCTCACCACAGTATACT | 3540 | 1160 | 780
4 | TTAAGGAGCTTCCGGGGCCGCGGGTAGAGGCGGGTG | 629 | 1420 | 
5 | TAGCCACGAACCGGAAACGTTAAACCACAGCTCCGT | 9650 | 5730 | 994
6 | GACACAAGAACAGCAGGATGTGGTCAGAGGCGTCGT | 2610 | 3510 | 722
7 | AATCATTTCCTGCCCTAACGTTTGTGGTCTGCCTAG | 728 | 2760 | 832
8 | AGCTCTAAGGTTCCGCCTGCGGGCAGCAAGCGGAGG |  | 902 | 
9 | CAGGCAGGATGTTGACTCAGCTGCCAAGTGGTTTTG | 1340 | 1020 | 
10 | GACTTTTACGGAAATAGCAGTCCAAAACCGCGTCTA | 691 | 1170 | 868
11 | AAGAAAAAGGGAGGATGTGGTTTAGCAAAAGCACTG | 1420 | 2230 | 
12 | GAATGGCGGATGTGGCTGGGGAGAGAAAGCCGCAGA | 914 | 2610 | 
13 | GGGTCTCCAGGAAGCCACTCACCACAAACTTTGACA | 482 | 1480 | 
14 | CGGGAGGGGCAGGAAGCGGACTGCGGTGGGGAAGGG | 2770 | 1470 | 
15 | TCATGCTGCTTCCTGCCCAACCCGCAGTTCCGATAA | 890 | 2350 | 
16 | TTCAACAGGATATTGCTTTGTTACCACAGGCCCTTT | 1590 | 1490 | 
17 | CACTCCCCGAATCCGGTCTGCGGCGCGCTCGGGGCC |  | 1250 | 

Source: the supplement of paper PMC10681739
